# Measurements taken from PubChem BioAssay (NCI).
# Compounds without any hit were thinned out: in the full panel of roughly 83,000, 20% have a hit.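 How to read the values: 0–100, growth inhibition (40 = 60% inhibited); 0, no net growth; -100 to 0, cell death (-40 = 40% of starting cells died; -100 = all dead).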 Values without a mark were called inactive. Calls of active or inactive are those of the source. How the source made its calls: active means growth percent below 10; inactive means the rest.
# Tests used:
# Assay in all cases: NCI-60 one-dose screen, 48 h (100 = growth as untreated, 0 = no growth, -100 = all killed)
# Conditions in all cases: 10 µM unless noted
# DU-145 prostate = system: DU-145 prostate
# K-562 leukemia = system: K-562 leukemia
# MALME-3M melanoma = system: MALME-3M melanoma
# MDA-MB-231 breast = system: MDA-MB-231 breast
# RXF 393 renal = system: RXF 393 renal
# SF-268 CNS = system: SF-268 CNS
# SF-295 CNS = system: SF-295 CNS
# SF-539 CNS = system: SF-539 CNS
# UACC-257 melanoma = system: UACC-257 melanoma
# M14 melanoma = system: M14 melanoma
# HCT-15 colon = system: HCT-15 colon
# HT29 colon = system: HT29 colon
# SNB-19 CNS = system: SNB-19 CNS
# U251 CNS = system: U251 CNS
# PC-3 prostate = system: PC-3 prostate
# SK-MEL-5 melanoma = system: SK-MEL-5 melanoma
# UACC-62 melanoma = system: UACC-62 melanoma
# LOX IMVI melanoma = system: LOX IMVI melanoma
# SK-MEL-28 melanoma = system: SK-MEL-28 melanoma
SMILES,growth (DU-145 prostate),growth (K-562 leukemia),growth (MALME-3M melanoma),growth (MDA-MB-231 breast),growth (RXF 393 renal),growth (SF-268 CNS),growth (SF-295 CNS),growth (SF-539 CNS),growth (UACC-257 melanoma),growth (M14 melanoma),growth (HCT-15 colon),growth (HT29 colon),growth (SNB-19 CNS),growth (U251 CNS),growth (PC-3 prostate),growth (SK-MEL-5 melanoma),growth (UACC-62 melanoma),growth (LOX IMVI melanoma),growth (SK-MEL-28 melanoma)
CC1(C)CC(=O)c2c(nn(-c3ccc(Br)cc3)c2-c2cn(-c3ccccc3)nc2-c2cccnc2)C1,111%,84.4%,101%,89.7%,96.1%,97.8%,92.1%,105%,111%,98.6%,94.9%,98.1%,92.5%,91.7%,71.7%,97.2%,76.7%,85.5%,113%
O=C1c2ccccc2C(=O)c2c1cc1c(c2[N+](=O)[O-])OCO1,17.8%,10.5%,85%,11.3%,-63.5% (active),5.31% (active),10.6%,21.3%,82.3%,73.5%,13.7%,32.5%,21.7%,-13.3% (active),-3.71% (active),80%,15.2%,2.79% (active),–
Cc1ccc2c(-c3nnc(N)s3)cc(=O)oc2c1C,116%,87.3%,104%,96.5%,106%,102%,97.4%,102%,106%,101%,96.9%,106%,104%,99.7%,97.1%,101%,94.8%,101%,102%
COc1ccc(/C(C)=C(\c2ccc(Cl)cc2)c2ccc(OCCN3CCCCC3)cc2)cc1,78.8%,3.68% (active),35.1%,45.7%,33.5%,59.2%,7.09% (active),43.9%,1.77% (active),4.01% (active),9.98% (active),-2.6% (active),62.8%,36.4%,41%,-39% (active),33.4%,3.11% (active),20.1%
C#COc1cccc(Nc2ncnc3cc(NC(=O)[C@@H](C)Cl)ccc23)c1,13% [6.25 µM],7.85% [6.25 µM] (active),38.2% [6.25 µM],24.5% [6.25 µM],7.55% [6.25 µM] (active),21.6% [6.25 µM],7.32% [6.25 µM] (active),-5.67% [6.25 µM] (active),36.9% [6.25 µM],10.4% [6.25 µM],11.6% [6.25 µM],0.0167% [6.25 µM] (active),19.3% [6.25 µM],4.37% [6.25 µM] (active),8.91% [6.25 µM] (active),14.2% [6.25 µM],24.9% [6.25 µM],11.4% [6.25 µM],38% [6.25 µM]
CC(=O)ON1CCCC(P(=O)(OCCSC(=O)C(C)(C)C)OCCSC(=O)C(C)(C)C)C1=O (stereo unspecified),42.5%,19.4%,17.1%,25.1%,-26.7% (active),19.2%,55.5%,57.6%,54.2%,34.3%,12.1%,19.3%,19%,6.6% (active),48.1%,-2.99% (active),20.4%,25.8%,30.7%
COC(=O)c1ccc(NC(=O)Nc2ccc(C(=O)OC)cc2)cc1,121%,90.6%,123%,94.1%,112%,115%,121%,112%,104%,103%,93%,82.4%,97.2%,113%,82%,102%,82.3%,98.1%,–
